GRK2 aptamer HTS: blocks RNA aptamer binding to human GRK2. inhibition of aptamer binding, % at 10 µM. bead flow cytometry, FAM-aptamer displacement from GRK2. 330,000 compounds, 0.59% hits. P25098. AID 488847;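 active = inhibition of aptamer binding above 40%, roughly 3 SD of noise, on plates passing a quality check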;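 also: median bead fluorescence of bound FAM aptamer so fluorescent compounds give negative values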
Target sequence (P25098 whole entry, looked up): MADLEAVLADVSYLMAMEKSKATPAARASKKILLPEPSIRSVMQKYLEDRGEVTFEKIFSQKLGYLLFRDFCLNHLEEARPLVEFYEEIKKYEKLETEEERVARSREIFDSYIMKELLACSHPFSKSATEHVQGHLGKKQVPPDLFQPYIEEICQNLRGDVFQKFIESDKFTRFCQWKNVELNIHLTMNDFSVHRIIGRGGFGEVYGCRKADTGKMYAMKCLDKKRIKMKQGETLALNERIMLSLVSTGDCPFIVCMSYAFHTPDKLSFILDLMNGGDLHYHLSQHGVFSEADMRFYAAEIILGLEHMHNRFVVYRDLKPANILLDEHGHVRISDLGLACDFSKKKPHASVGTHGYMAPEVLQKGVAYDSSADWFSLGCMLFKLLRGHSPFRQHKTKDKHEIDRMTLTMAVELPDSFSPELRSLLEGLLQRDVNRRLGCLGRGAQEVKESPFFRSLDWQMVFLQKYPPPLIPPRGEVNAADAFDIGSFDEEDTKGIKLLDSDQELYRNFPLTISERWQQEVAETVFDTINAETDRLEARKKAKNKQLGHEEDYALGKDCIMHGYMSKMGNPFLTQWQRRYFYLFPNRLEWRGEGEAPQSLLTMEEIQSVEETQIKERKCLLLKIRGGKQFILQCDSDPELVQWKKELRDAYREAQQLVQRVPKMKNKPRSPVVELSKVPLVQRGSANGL
Beta2AR agonist: agonists of human beta-2 adrenergic receptor inducing internalization. P07550. Am2.2-beta2AR cells, FAP receptor internalization, flow cytometry. response, % (no concentration beside the values). 340,000 compounds, 0.43% hits. AID 504454;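 active = response above a set limit, near 3 SD of response in nonfluorescent compounds, cut at about 42% in these data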
NadD block: NadD (S. aureus) enzyme inhibition; purified NadD enzyme, colorimetric absorbance read-out; inhibition, % at 20 µM; 360,000 compounds, 0.78% hits; AID 602399; in the data active = inhibition above about 26%
PP1 inh: blocks human PP1-alpha phosphatase, a PP5 counter-screen. P62136. purified PP1alpha, OMFP fluorescence. inhibition, % at 6.7 µM. 320,000 compounds, 0.9% hits. AID 2235;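 active = inhibition above the mean inhibition of all tested compounds plus 3 SD, computed separately for each screening campaign, cut at about 15% in these data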
Exocytosis inh: blocks lytic granule exocytosis | 360,000 compounds, 0.66% hits | TALL-104 LAMP-1 surface exposure, flow cytometry; cells stimulated with thapsigargin and PMA | inhibition, % at 10 µM | AID 651702;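 active = inhibition above about 55%, limit read from the data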
A number is an active result. Hits are enriched below; roughly 2.9% of the tested compounds scored in any of these assays.

Screening CN1CCN(C(=O)CCCN2C(=O)/C(=C/c3ccccc3)SC2=S)CC1 returned GRK2 aptamer HTS inactive, Beta2AR agonist inactive, NadD block inactive, PP1 inh inactive and Exocytosis inh 61.
`O=C(N/N=C/c1ccc2cccc(OCc3ccccc3)c2n1)c1ccc(Br)cc1` gave GRK2 aptamer HTS inactive, Beta2AR agonist inactive, NadD block inactive, PP1 inh 17 and Exocytosis inh inactive.
Cn1c(=O)c2c(ncn2CC(=O)N/N=C/c2ccc(Br)s2)n(C)c1=O was read as GRK2 aptamer HTS inactive, Beta2AR agonist inactive, NadD block inactive, PP1 inh inactive and Exocytosis inh inactive.
Cc1onc(-c2ccccc2)c1C(=O)Nc1nnc(CC(C)(C)C)s1 was read as GRK2 aptamer HTS inactive, Beta2AR agonist inactive, NadD block inactive, PP1 inh inactive and Exocytosis inh inactive.
C=CCNc1nc2cc(-c3ccccc3C)sc2c(=O)n1C was read as NadD block inactive and Exocytosis inh inactive.
`C#CCOCCOCCOCCNc1nc(N2CCN(C(=O)C(CCC(=O)O)n3cc(C(N)CC(C)C)nn3)CC2)nc(N2CCN(C(=O)C(Cc3cc4ccccc4[nH]3)n3cc(C(N)Cc4ccc(O)cc4)nn3)CC2)n1` (configuration not stated) gave GRK2 aptamer HTS inactive, Beta2AR agonist inactive, NadD block inactive, PP1 inh inactive and Exocytosis inh inactive.
For CC1CCCCN1C(=O)COc1ccccc1F (configuration not stated) the results were GRK2 aptamer HTS inactive, Beta2AR agonist inactive, NadD block inactive, PP1 inh inactive and Exocytosis inh inactive.
`CCOc1ccc(-c2n[nH]c(C)c2Oc2ccccc2OC)c(O)c1` gave GRK2 aptamer HTS inactive, Beta2AR agonist inactive, NadD block inactive, PP1 inh inactive and Exocytosis inh inactive.
`C#CCn1c(=NC(=O)c2ccc(Br)s2)sc2cccc(OC)c21` gave GRK2 aptamer HTS inactive, Beta2AR agonist inactive, NadD block inactive, PP1 inh 15.6 and Exocytosis inh inactive.
Screening Cc1cc(C)c2c(c1)NC(c1cc3c(cc1Br)OCO3)C1CC=CC21 (configuration not stated) returned GRK2 aptamer HTS inactive, Beta2AR agonist inactive, NadD block 37, PP1 inh inactive and Exocytosis inh inactive.
For Cc1ccc(Oc2nc3ccccn3c(=O)c2/C=C(\C#N)C(=O)NC2CCS(=O)(=O)C2)c(C)c1 (configuration not stated) the results were GRK2 aptamer HTS inactive, Beta2AR agonist inactive, NadD block inactive, PP1 inh inactive and Exocytosis inh 78.8.
Screening CCCNC(=O)c1ccc(N2CCC3(CC2)CC(c2cccc(Br)c2)=NO3)c([N+](=O)[O-])c1 returned GRK2 aptamer HTS inactive, Beta2AR agonist inactive, NadD block inactive, PP1 inh inactive and Exocytosis inh inactive.
Screening NNC(=O)Cn1c(COc2ccc(Cl)cc2)nc2ccccc21 returned GRK2 aptamer HTS inactive, Beta2AR agonist inactive, NadD block inactive, PP1 inh inactive and Exocytosis inh inactive.
`CNc1cc(C)nc(-n2nc(C)cc2C)n1` gave GRK2 aptamer HTS inactive, Beta2AR agonist inactive, NadD block inactive, PP1 inh inactive and Exocytosis inh inactive.
Screening COCCNC(=O)CNC(=O)c1nn(-c2ccc(OC)c(Cl)c2)c(=O)c2ccccc12 returned GRK2 aptamer HTS inactive, Beta2AR agonist inactive, NadD block inactive, PP1 inh inactive and Exocytosis inh inactive.
For COc1ccc(C(C(=O)NC2CCCCC2)N(C(=O)CCl)c2ccc(C)cc2)cc1 (configuration not stated) the results were GRK2 aptamer HTS inactive, Beta2AR agonist 44, NadD block inactive, PP1 inh inactive and Exocytosis inh inactive.
For O=C(O)c1cc(-c2ccc(/C=C3/SC(=S)N(Cc4ccccc4)C3=O)o2)ccc1Cl the results were Beta2AR agonist inactive, NadD block inactive and Exocytosis inh 90.
For CN(C)c1ccc(N=Cc2nc(-c3ccccc3)oc2OC(=O)c2ccccc2)cc1 the results were GRK2 aptamer HTS inactive, Beta2AR agonist inactive, NadD block inactive, PP1 inh inactive and Exocytosis inh inactive.
`OCC1=C[C@@H](O)[C@@H]2C=CO[C@@H](O[C@@H]3O[C@H](CO)[C@@H](O)[C@H](O)[C@H]3O)[C@H]12` gave GRK2 aptamer HTS inactive, Beta2AR agonist inactive, NadD block inactive and Exocytosis inh inactive.
Screening CC(C)(C)C1CCc2nc(NC(=O)Cc3cn4ccsc4n3)sc2C1 (configuration not stated) returned Beta2AR agonist inactive, NadD block inactive, PP1 inh 16 and Exocytosis inh inactive.
`CC(O)[C@H]1CC[C@H]2[C@@H]3CC[C@H]4C[C@@H](O)CC[C@]4(C)[C@H]3/C(=N/O)C[C@]12C` (some centres not stated) gave GRK2 aptamer HTS inactive, Beta2AR agonist inactive, NadD block inactive, PP1 inh inactive and Exocytosis inh 82.
For O=[N+]([O-])c1ccc(N=Nc2ncc[nH]2)cc1 the results were GRK2 aptamer HTS inactive, Beta2AR agonist inactive, NadD block inactive and Exocytosis inh 79.
`COc1ccc(NC2=NCC(Cc3ccc(Br)cc3)S2)cc1` (configuration not stated) gave GRK2 aptamer HTS inactive, Beta2AR agonist inactive, NadD block inactive, PP1 inh 16 and Exocytosis inh inactive.
O=[N+]([O-])c1cc2c(c(CSc3nnnn3-c3ccc(O)cc3)c1)OCOC2 was read as GRK2 aptamer HTS inactive, Beta2AR agonist inactive, NadD block inactive, PP1 inh inactive and Exocytosis inh inactive.
OCC1OC(c2ccccc2)OC2COC(c3ccccc3)OC12 (configuration not stated) was read as Beta2AR agonist inactive, NadD block inactive and Exocytosis inh inactive.
COc1ccc(CNC(=O)c2oc3ccc(S(=O)(=O)N4CCOCC4)cc3c2C)cc1 was read as GRK2 aptamer HTS inactive, Beta2AR agonist inactive, NadD block inactive, PP1 inh inactive and Exocytosis inh inactive.
For CCN(CC)S(=O)(=O)c1cc(NC(=O)Cn2ncc(Cl)c(Cl)c2=O)ccc1C the results were GRK2 aptamer HTS inactive, Beta2AR agonist 46, NadD block inactive, PP1 inh inactive and Exocytosis inh inactive.
Screening COc1ccc(N2CCN(C(=O)c3ccc(CSc4ccccc4)cc3)CC2)cc1 returned GRK2 aptamer HTS inactive, Beta2AR agonist inactive, NadD block inactive, PP1 inh inactive and Exocytosis inh inactive.
Cn1cccc1-c1cc(C(=O)N/N=C/C=C/c2ccccc2)[nH]n1 was read as GRK2 aptamer HTS inactive, Beta2AR agonist inactive, NadD block inactive, PP1 inh inactive and Exocytosis inh inactive.
For Cc1ccc(OCC(=O)Nc2ccncc2)c(C)c1 the results were GRK2 aptamer HTS inactive, Beta2AR agonist inactive, NadD block inactive, PP1 inh inactive and Exocytosis inh inactive.
`Cc1cccc(N(C)S(=O)(=O)c2c[nH]c3ccc([N+](=O)[O-])cc23)c1` gave GRK2 aptamer HTS inactive, Beta2AR agonist inactive, NadD block inactive, PP1 inh inactive and Exocytosis inh 84.
`CCCCCCNS(=O)(=O)c1ccc(NC(=O)C2CCCO2)cc1` (configuration not stated) gave GRK2 aptamer HTS inactive, Beta2AR agonist inactive, NadD block inactive, PP1 inh inactive and Exocytosis inh inactive.
Screening Cc1ccc(/C=C/C(=O)Nc2nccs2)o1 returned GRK2 aptamer HTS inactive, Beta2AR agonist inactive, NadD block inactive, PP1 inh inactive and Exocytosis inh inactive.
Screening CN(C)c1ccc(/C=C(\C#N)C(=O)Nc2nc3c(s2)CCN(Cc2ccccc2)C3)cc1 returned GRK2 aptamer HTS inactive, Beta2AR agonist inactive, NadD block 33, PP1 inh inactive and Exocytosis inh inactive.

Assay outcomes as filed in PubChem BioAssay.
